Reference: PubChem BioAssay (Tox21)
Results filed as inconclusive are left out. A number with no mark means an inactive call. Calls come from the whole dose curve; as a rule, active = well fitted cell-killing curve with a large enough effect in the repeat runs; inconclusive = weak or mixed curves; inactive = flat fitted curve, though single readings scatter.
% is set by controls: 0 for no effect and ±100 for the full control effect.

Assay: qHTS RealTime-Glo MT Cell Viability Assay in HepG2 cells - 24 hour (AID 1224867); note: nearly all actives have a fitted effect of over 50% in size
Conditions: RealTime-Glo luminescence; series mostly up to 76.8 µM; activity change, negative = cytotoxicity: at the top concentration
Excerpt: U.S. Tox21 Program National Center for Advancing Translational Sciences [NCATS] NIH Chemical Genomics Center [NCGC] U.S. Environmental Protection Agency [EPA] National Institutes of Environmental Health Sciences [NIEHS] National Toxicology Program [NTP] U.S. Food and Drug Administration [FDA] Tox21 Assay Overview: Measure of cell viability is critical in the cell-base assay. Analysis of cell viability is necessary for the characterization of cell responses to cytotoxic drugs and environmental stress. A RealTime-Glo MT Cell Viability Assay to monitor cell viability in real time of continues cell culture during 40 hours of compound treatment was used to screen Tox21 10K library compounds in HepG2 cells. The RealTime-Glo MT Cell Viability Assay is a nonlytic, homogeneous, bioluminescent method to measure cell viability in real time using a simple, plate-based method. The assay involves adding NanoLuc luciferase and a cell-permeant prosubstrate to cells in culture. Viable cells reduce the proprietary prosubstrate to generate a substrate for NanoLuc luciferase. This substrate diffuses from cells into the surrounding culture medium, where it is rapidly used by the NanoLuc Enzyme to produce a luminescent signal. The signal correlates with the number of viable cells, making the assay well suited for cytotoxicity studies.
Tox21 Assay Protocol Summary: The mixture of HepG2 cell suspension and reagents were dispensed at 600cells/6 ul/well in 1536-well tissue culture treated black solid bottom plates using a Multidrop dispenser. After the assay plates were incubated at a 37 C/5% CO2 incubator for 5 hours, 23 nL of compounds dissolved in DMSO, positive and negative controls was transferred to the assay plate by a pintool work station. The plates were incubated at 37 C for 40 hours. The luminescence intensity were measured at 0h, 8h, 16h, 24h, 32h and 40h time points using ViewLux plate reader during compound treatment.
In the case of Cc1ccc(C(=O)c2ccccc2)cc1, the “activity change, negative = cytotoxicity” value is reported as -8.41%. In the case of CC(C)[C@H]1CC[C@@H](C)CC1=O, the “activity change, negative = cytotoxicity” value is reported as 3.36%. In the case of [Ca+2], the “activity change, negative = cytotoxicity” value is reported as 0.257%. In the case of C1CCC2=NCCCN2CC1, the “activity change, negative = cytotoxicity” value is reported as 0.0064%. With C=CN1CCCCCC1=O the “activity change, negative = cytotoxicity” value was 2.08%. With CCCOC(=O)CC the “activity change, negative = cytotoxicity” value was 0.956%. With CC1OC1C1CCC2(C)OC2C1 (stereo not given) the “activity change, negative = cytotoxicity” value was 0.601%. In the case of CC(C)(C)OC(=O)c1cccc(N)c1, the “activity change, negative = cytotoxicity” value is reported as 1.81%. For COCCOCC(OC)OC, the “activity change, negative = cytotoxicity” value was 1.78% [at 35.3 µM]. In the case of CC(=O)Nc1ccc(OCC(O)CNC(C)C)cc1 (stereo not given), the “activity change, negative = cytotoxicity” value is reported as 0.899% [at 35.3 µM]. For CO[C@@]1(NC(=O)CSC[C@@H](N)C(=O)O)C(=O)N2C(C(=O)O)=C(CSc3nnnn3C)CS[C@@H]21, the “activity change, negative = cytotoxicity” value was 0.824% [at 35.3 µM]. With CC(CO)(CO)[N+](=O)[O-] the “activity change, negative = cytotoxicity” value was 0.751%. In the case of NC(=O)N1c2ccccc2CC(=O)c2ccccc21, the “activity change, negative = cytotoxicity” value is reported as 1.07% [at 35.3 µM]. For COc1ccccc1OCC1CNC(=O)O1 (stereo not given), the “activity change, negative = cytotoxicity” value was 1.88% [at 35.3 µM]. For O=C(O)Cc1csc(-c2ccc(Cl)cc2)n1, the “activity change, negative = cytotoxicity” value was 4.23% [at 35.3 µM]. For C[C@H]1[C@H](NC(=O)/C(=N/OC(C)(C)C(=O)O)c2csc(N)n2)C(=O)N1S(=O)(=O)O (stereo in doubt), the “activity change, negative = cytotoxicity” value was 0.842% [at 35.3 µM]. In the case of Cc1c(N)c(=O)n(-c2ccccc2)n1C, the “activity change, negative = cytotoxicity” value is reported as -1.81% [at 35.3 µM]. In the case of Cc1nc(C2CCCCC2)c(-c2ccc(S(N)(=O)=O)c(F)c2)o1, the “activity change, negative = cytotoxicity” value is reported as -22.2% [at 35.3 µM]. With NO the “activity change, negative = cytotoxicity” value was -0.76%. In the case of CC(C)C(=O)OC(=O)C(C)C, the “activity change, negative = cytotoxicity” value is reported as 1.55%. With CC[N+](C)(CC)CCOC(=O)C1c2ccccc2Oc2ccccc21 the “activity change, negative = cytotoxicity” value was 2.44% [at 35.3 µM]. With O=C(c1ccccc1)C1(O)CCCCC1 the “activity change, negative = cytotoxicity” value was 0.973%. In the case of CN1CC(=O)N/C1=N/C(=O)Nc1cccc(Cl)c1, the “activity change, negative = cytotoxicity” value is reported as 0.181% [at 35.3 µM]. For CCCCCCCCCCOc1cc2c(=O)c(C(=O)OCC)c[nH]c2cc1OCC, the activity change, negative = cytotoxicity was 3.75% [at 6.97 µM]. For O=C(O)CCSCCC(=O)O, the “activity change, negative = cytotoxicity” value was 2.58%. For CC1(C)OC[C@@H](COC(=O)CCc2ccc(OC[C@@H](O)CNCCNC(=O)N3CCOCC3)cc2)O1, the “activity change, negative = cytotoxicity” value was 0.68% [at 35.3 µM]. With CCOC(=O)c1ccccc1 the “activity change, negative = cytotoxicity” value was 1.93%. For CC(=O)c1ccccc1[N+](=O)[O-], the “activity change, negative = cytotoxicity” value was -0.158%. In the case of CCN[C@@H]1C[C@H](N)[C@@H](OC2OC(CN)=CCC2N)[C@H](O)[C@H]1O[C@H]1OC[C@](C)(O)[C@H](NC)[C@H]1O (stereo not given in full), the activity change, negative = cytotoxicity is reported as 1.48% [at 0.29 µM]. In the case of CC(C(=O)O)c1cccc(Oc2ccccc2)c1 (stereo not given), the “activity change, negative = cytotoxicity” value is reported as 1.41% [at 35.3 µM]. In the case of COc1cccc(OC)c1C(=O)N[C@@H]1C(=O)N2[C@@H]1SC(C)(C)[C@@H]2C(=O)O, the “activity change, negative = cytotoxicity” value is reported as -0.0709% [at 35.3 µM]. In the case of N[C@H](C(=O)O)[C@@H](O)c1ccc(O)c(O)c1, the “activity change, negative = cytotoxicity” value is reported as 0.383% [at 35.3 µM]. In the case of CCCC(C)C(=O)OCC (stereo not given), the “activity change, negative = cytotoxicity” value is reported as 3.78%. For CN1[C@@H]2CC[C@H]1CC(OC(=O)C(O)c1ccccc1)C2 (stereo not given in full), the “activity change, negative = cytotoxicity” value was 1.79% [at 35.3 µM]. With C[C@@H]1C[C@H]2[C@@H]3C[C@H](F)C4=CC(=O)C(Cl)=C[C@]4(C)[C@@]3(F)[C@@H](O)C[C@]2(C)[C@@]1(O)C(=O)CO the “activity change, negative = cytotoxicity” value was -10.7% [at 35.3 µM]. With CCOc1c(N2CCOCC2)cnn(C)c1=O the “activity change, negative = cytotoxicity” value was 0.247% [at 35.3 µM]. With CCCc1ncc(C[n+]2ccccc2C)c(N)n1 the “activity change, negative = cytotoxicity” value was 1.09% [at 35.3 µM]. With COc1cc2c(cc1OC)-c1cc3ccc(OC)c(OC)c3c[n+]1CC2 the “activity change, negative = cytotoxicity” value was -9.99%. In the case of CC1=NN(c2cccc(S(=O)(=O)O)c2)C(=O)C1, the “activity change, negative = cytotoxicity” value is reported as 0.575%. With O=C1c2ccccc2C(=O)c2cc(O)ccc21 the “activity change, negative = cytotoxicity” value was -5.38%.
